In PubChem BioAssay (Tox21):
Where “and” joins values, the source holds several entries; their conditions need not be identical. Equal values may be shown once. Results filed as inconclusive are left out. Some compounds were tested as several samples or in several runs, with calls that do not always agree. Calls of active or inactive are those of the source. Unless noted, the call rests on the fitted dose curve; in most records, active means well fitted curve in the direction sought with a large enough effect in the repeat runs; inconclusive means weak or mixed curves; inactive means no such curve, though single readings can be large; an effect the other way counts as inactive or inconclusive.

How the values were obtained:
[1] = biological target: Peroxisome proliferator-activated receptor gamma (Homo sapiens) (UniProt P37231); assay: qHTS assay to identify small molecule agonists of the peroxisome proliferator-activated receptor gamma (PPARg) signaling pathway (AID 743094; active means well fitted activation curve with a large enough effect in the signal ratio in the repeat runs, not every such curve was filed as active; the % refers to the signal ratio)
Outline: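 Stably transfected HEK293H cells (GeneBLAzer PPARg UAS-bla) were incubated with test substances for 17 h at 37C after a 5 h pre-incubation; beta-lactamase activity was then detected by FRET substrate fluorescence.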

[2] = qHTS assay for small molecule agonists of the antioxidant response element (ARE) signaling pathway (AID 743202; active means well fitted activation curve with a large enough effect in the signal ratio in the repeat runs, not every such curve was filed as active; the % refers to the signal ratio)
Outline: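 Quantitative high-throughput format in HepG2 cells bearing an integrated ARE-beta-lactamase reporter. Compound exposure lasted 16 h at 37 C, and fluorescence was read 2 h after adding LiveBLAzer B/G substrate at room temperature.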

[3] = qHTS assay for small molecule agonists of the antioxidant response element (ARE) signaling pathway - cell viability counter screen (AID 743203; calls by dose curve; further: nearly all actives have a fitted effect of over 55% in size; further: potency means the concentration at half of the fitted maximal effect)
Outline: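 Cells (ARE-bla HepG2, 2,000/well) receive DMSO-dissolved compounds after a 5 hrs rest. Plates incubate 16 hrs at 37C/5% CO2. CellTiter-Glo luminescence is then recorded after 30 min at room temperature.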

[4] = qHTS assay for small molecule activators of the heat shock response signaling pathway - cell viability counter screen (AID 743209); further: nearly all actives have a fitted effect of over 50% in size; further: potency means the concentration at half of the fitted maximal effect
Outline: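 Quantitative HTS format, Tox21 10K library. HeLa cells carrying an HSE-driven beta-lactamase reporter were treated 5 h at 37 C, then assessed for viability by CellTiter-Glo luminescence.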

[5] = qHTS assay to identify small molecule agonists of the peroxisome proliferator-activated receptor delta (PPARd) signaling pathway - cell viability counter screen (AID 743211); further: nearly all actives have a fitted effect of over 55% in size; further: potency means the concentration at half of the fitted maximal effect
Outline: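 Luminescent ATP viability assay (CellTiter-Glo, 30 min RT) in UAS-bla HEK293H cells carrying the PPAR delta reporter construct, 3000 cells/well, after a 17 h compound treatment at 37 C.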

[6] = biological target: Peroxisome proliferator-activated receptor delta (Homo sapiens) (UniProt Q03181); assay: qHTS assay to identify small molecule agonists of the peroxisome proliferator-activated receptor delta (PPARd) signaling pathway (AID 743212; calls by dose curve)
Outline: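 HEK293H PPARd-bla cells; 5 h preincubation 37 C/5% CO2; compound (DMSO) 37 C; LiveBLAzer B/G FRET substrate 2 h RT; fluorescence intensity.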

[7] = qHTS assay to identify small molecule antagonists of the peroxisome proliferator-activated receptor delta (PPARd) signaling pathway - cell viability counter screen (AID 743213); further: nearly all actives have a fitted effect of over 50% in size; further: potency means the concentration at half of the fitted maximal effect
Outline: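 HEK293H cells with the PPARd UAS-bla reporter, co-treated 17 h at 37 C with compounds and L165041 (300 nM final), were lysed with CellTiter-Glo. Luminescence indicated viable cell content.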

[8] = biological target: Peroxisome proliferator-activated receptor delta (Homo sapiens) (UniProt Q03181); assay: qHTS assay to identify small molecule antagonists of the peroxisome proliferator-activated receptor delta (PPARd) signaling pathway (AID 743215; active means well fitted inhibition curve with a large enough effect in the signal ratio in the repeat runs, not every such curve was filed as active; the % refers to the signal ratio;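 further: cells stimulated with agonist L165041 at 300 nM final during compound exposure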; further: potency means the concentration at half of the fitted maximal effect)
Outline: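 Antagonist-mode beta-lactamase reporter screen: HEK293H cells with UAS-bla under PPARd control, stimulated by 300 nM L165041 (final) alongside test compound for 17 h at 37 C, then FRET fluorescence after 2 h substrate incubation.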

[9] = qHTS assay to identify small molecule agonists of the farnesoid-X-receptor (FXR) signaling pathway - cell viability counter screen (AID 743218); further: nearly all actives have a fitted effect of over 45% in size; further: potency means the concentration at half of the fitted maximal effect
Outline: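 In GeneBLAzer FXR-UAS-bla HEK 293T cells, compounds act for 16 h at 37 C. Cell viability is then scored in the reporter wells by CellTiter-Glo, 30 min at RT, luminescence.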

[10] = qHTS assay to identify small molecule antagonists of the farnesoid-X-receptor (FXR) signaling pathway - cell viability counter screen (AID 743221; active means well fitted cell-killing curve with a large enough effect in the repeat runs, not every such curve was filed as active; further: nearly all actives have a fitted effect of over 50% in size)
Outline: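 In GeneBLAzer FXR-UAS-bla HEK 293T cells stimulated with 50 uM chenodeoxycholic acid (final), compounds acted for 16 h at 37 C. Viability was assessed afterwards by CellTiter-Glo luminescence.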

[11] = biological target: Vitamin D3 receptor (Homo sapiens) (UniProt P11473); assay: qHTS assay to identify small molecule agonists of the vitamin D receptor (VDR) signaling pathway (AID 743222; calls by dose curve)
Outline: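 Agonist activity measured in VDR-bla reporter cells. Exposure 16 h, 37C, 5% CO2; detection by B/G FRET substrate, 2 h RT.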

[12] = biological target: Vitamin D3 receptor (Homo sapiens) (UniProt P11473); assay: qHTS assay to identify small molecule antagonists of the vitamin D receptor (VDR) signaling pathway (AID 743223; active means well fitted inhibition curve with a large enough effect in the signal ratio in the repeat runs, not every such curve was filed as active; the % refers to the signal ratio)
Outline: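 Agonist 1alpha,25-dihydroxyvitamin D3 (3 nM in well) was added with each compound to VDR-bla cells preincubated 4 h. Cells stood 16 h at 37C, then FRET substrate 2 h at room temperature; fluorescence intensity recorded.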

[13] = qHTS assay to identify small molecule that activate the aryl hydrocarbon receptor (AhR) signaling pathway - cell viability counter screen (AID 743086);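 further: HepG2 liver cells carrying the AhR DRE luciferase reporter; series mostly up to about 70 µM; nearly all actives have a fitted effect of over 45% in size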
Outline: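 Cytotoxicity counter screen: CellTiter-Fluor signal (30 min, 37 C) in 4000 HepG2 cells/well carrying the DRE-luciferase reporter, following 24 h compound exposure at 37 C.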

[14] = qHTS assay to identify small molecule antagonists of the peroxisome proliferator-activated receptor gamma (PPARg) signaling pathway - cell viability counter screen (AID 743194); settings: Potency: co-treated with 50 nM rosiglitazone unless noted; further: nearly all actives have a fitted effect of over 55% in size
Outline: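 Viability was measured as CellTiter-Glo luminescence in GeneBLAzer PPARg UAS-bla HEK293H cells. These cells had been exposed 17 h at 37 C to compounds together with rosiglitazone at 50 nM final, with the beta-lactamase readout taken in the same wells.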

[15] = biological target: Bile acid receptor (Homo sapiens) (UniProt Q96RI1); assay: qHTS assay to identify small molecule agonists of the farnesoid-X-receptor (FXR) signaling pathway (AID 743220; active means well fitted activation curve with a large enough effect in the signal ratio in the repeat runs, not every such curve was filed as active; the % refers to the signal ratio)
Outline: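 Beta-lactamase reporter under UAS control in GeneBLAzer FXR HEK 293T cells (5000/well) measured with LiveBLAzer FRET substrate after 2 h at room temperature. Compound exposure lasted 16 h at 37C.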

[16] = qHTS assay for small molecule activators of the heat shock response signaling pathway (AID 743210; active means well fitted activation curve with a large enough effect in the signal ratio in the repeat runs, with a control signal flat, not every such curve was filed as active; the % refers to the signal ratio;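 further: HeLa cells with beta-lactamase reporter driven by heat shock elements; series mostly up to about 63 µM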)
Outline: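 HeLa HSE-bla cells, overnight plating; cpd in DMSO 5 h, 37 C; LiveBLAzer B/G FRET substrate 2.5 h RT; fluorescence intensity read.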

[17] = biological target: Bile acid receptor (Homo sapiens) (UniProt Q96RI1); assay: qHTS assay to identify small molecule antagonists of the farnesoid-X-receptor (FXR) signaling pathway (AID 743217; active means well fitted inhibition curve with a large enough effect in the signal ratio in the repeat runs, not every such curve was filed as active; the % refers to the signal ratio)
Outline: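 Beta-lactamase reporter under UAS control in HEK 293T cells; compound exposure 16 h at 37 °C in the presence of chenodeoxycholic acid (50 uM final); signal from B/G FRET substrate after 2 h at room temperature.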

[18] = qHTS assay to identify small molecule agonists of the vitamin D receptor (VDR) signaling pathway - cell viability counter screen (AID 743224); further: nearly all actives have a fitted effect of over 50% in size; further: potency means the concentration at half of the fitted maximal effect
Outline: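 VDR-bla cell line, quantitative HTS format; 16 h compound incubation (37C, 5% CO2); ATP-based CellTiter-Glo luminescence measured in the reporter assay wells.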

[19] = biological target: Peroxisome proliferator-activated receptor gamma (Homo sapiens) (UniProt P37231); assay: qHTS assay to identify small molecule antagonists of the peroxisome proliferator-activated receptor gamma (PPARg) signaling pathway (AID 743191; calls by dose curve; further: nearly all actives have a fitted effect of over 30% in size; further: potency means the concentration at half of the fitted maximal effect)
Outline: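 Beta-lactamase reporter under UAS control in HEK293H PPARg-bla cells; compound treatment 17 h at 37C. Read-out: fluorescence intensity after 1 h room-temperature incubation with LiveBLAzer B/G FRET substrate.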

Measured: Potency

Chain of Vitamin D3 receptor (Homo sapiens) (P11473 whole entry, looked up): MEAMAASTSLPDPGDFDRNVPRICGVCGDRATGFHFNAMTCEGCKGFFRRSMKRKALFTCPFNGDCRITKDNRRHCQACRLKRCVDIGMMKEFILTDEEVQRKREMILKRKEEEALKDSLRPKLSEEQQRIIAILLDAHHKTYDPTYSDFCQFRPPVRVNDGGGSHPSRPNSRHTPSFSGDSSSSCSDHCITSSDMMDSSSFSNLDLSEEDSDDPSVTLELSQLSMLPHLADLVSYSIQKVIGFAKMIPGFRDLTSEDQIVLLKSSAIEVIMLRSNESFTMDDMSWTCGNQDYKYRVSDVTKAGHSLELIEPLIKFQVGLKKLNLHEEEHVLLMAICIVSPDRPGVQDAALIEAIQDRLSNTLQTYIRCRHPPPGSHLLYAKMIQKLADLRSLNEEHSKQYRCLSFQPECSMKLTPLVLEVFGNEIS
Chain of Peroxisome proliferator-activated receptor delta (Homo sapiens) (Q03181 whole entry, looked up): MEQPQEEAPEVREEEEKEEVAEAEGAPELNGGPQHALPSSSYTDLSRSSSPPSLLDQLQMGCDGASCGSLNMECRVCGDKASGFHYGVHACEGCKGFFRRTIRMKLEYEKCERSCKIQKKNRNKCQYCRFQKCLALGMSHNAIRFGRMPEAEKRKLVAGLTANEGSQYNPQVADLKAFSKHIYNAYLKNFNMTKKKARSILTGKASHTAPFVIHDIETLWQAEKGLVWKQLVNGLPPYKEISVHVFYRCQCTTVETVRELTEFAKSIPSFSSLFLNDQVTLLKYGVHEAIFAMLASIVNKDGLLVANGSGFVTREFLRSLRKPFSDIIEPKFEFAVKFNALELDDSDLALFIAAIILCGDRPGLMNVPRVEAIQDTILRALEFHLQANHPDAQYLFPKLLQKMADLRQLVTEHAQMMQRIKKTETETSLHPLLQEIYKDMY
Chain of Peroxisome proliferator-activated receptor gamma (Homo sapiens) (P37231 whole entry, looked up): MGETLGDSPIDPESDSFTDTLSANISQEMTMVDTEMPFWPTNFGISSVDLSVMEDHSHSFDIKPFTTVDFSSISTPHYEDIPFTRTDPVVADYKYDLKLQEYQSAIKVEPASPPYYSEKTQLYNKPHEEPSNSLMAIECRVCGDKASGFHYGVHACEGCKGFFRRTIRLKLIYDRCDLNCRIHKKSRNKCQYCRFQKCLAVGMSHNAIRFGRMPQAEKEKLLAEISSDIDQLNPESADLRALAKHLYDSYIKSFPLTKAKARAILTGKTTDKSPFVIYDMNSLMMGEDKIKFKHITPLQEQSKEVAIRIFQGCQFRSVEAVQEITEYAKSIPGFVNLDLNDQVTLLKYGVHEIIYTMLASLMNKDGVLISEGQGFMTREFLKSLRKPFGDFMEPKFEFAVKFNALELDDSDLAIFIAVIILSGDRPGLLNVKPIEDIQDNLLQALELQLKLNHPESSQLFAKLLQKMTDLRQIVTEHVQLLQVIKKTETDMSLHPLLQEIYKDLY
Chain of Bile acid receptor (Homo sapiens) (Q96RI1 whole entry, looked up): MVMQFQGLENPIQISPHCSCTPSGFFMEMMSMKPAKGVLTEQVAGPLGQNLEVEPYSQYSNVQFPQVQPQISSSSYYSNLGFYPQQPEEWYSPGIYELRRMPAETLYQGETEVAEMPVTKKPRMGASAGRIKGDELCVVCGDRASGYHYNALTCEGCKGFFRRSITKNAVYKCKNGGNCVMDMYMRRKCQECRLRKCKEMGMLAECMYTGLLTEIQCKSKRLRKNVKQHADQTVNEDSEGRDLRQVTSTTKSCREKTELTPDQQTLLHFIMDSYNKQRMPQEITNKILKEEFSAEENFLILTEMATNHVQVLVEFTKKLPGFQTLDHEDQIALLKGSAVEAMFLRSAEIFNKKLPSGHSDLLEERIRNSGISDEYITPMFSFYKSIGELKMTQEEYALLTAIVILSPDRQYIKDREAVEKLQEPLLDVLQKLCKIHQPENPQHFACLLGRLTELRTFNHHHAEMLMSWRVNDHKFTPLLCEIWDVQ

COCCC#N
not listed: [13] | [14] | [15] | [16] | [17] | [18] | [19]
inactive: all other assays above

c1ccc(Nc2ccc(Nc3ccccc3)cc2)cc1
active: [3] 60.9 µM | [4] 24.4 µM
inactive: [13] | [14] | [6] | [7] | [8] | [15] | [10] | [11] | [12]

Nc1ccc(Cl)cc1C(=O)c1ccccc1F
not listed: [1] | [2] | [7] | [9] | [11] | [12] | [13] | [19]
inactive: all other assays above

O=Cc1ccccc1
not listed: [1] | [7] | [14] | [18] | [19]
inactive: all other assays above

C[C@]12CC[C@H]3[C@@H](CCC4=CC(=O)CC[C@@H]43)[C@@H]1CC[C@@H]2OC(=O)CCc1ccco1
inactive: [11]
active: [4] 13.3 µM | [5] 26.6 µM | [7] 29.8 µM | [9] 21.1 µM | [18] 21.1 µM

O=C1C(Cl)=C(Cl)C(=O)C(Cl)=C1Cl
active: [5] 15.5 µM | [7] 13.8 µM | [18] 12.3 µM and 13.8 µM
inactive: [13] | [6] | [17] | [10] | [11]
inactive and 13.7 µM (active): [3]
inactive and 19.5 µM (active): [9]

C=CCBr
not listed: [4] | [5] | [6] | [8] | [12] | [13]
inactive: all other assays above

CCn1cc[n+](C)c1 (tested in a mixture with another compound)
inactive: [13] | [14] | [2] | [3] | [4] | [5] | [7] | [9] | [18]

O=c1[nH]c(Cl)c(Cl)cc1Cl
not listed: [2] | [4] | [5] | [7] | [13] | [19]
inactive: all other assays above

CCOP(=O)(OCC)Oc1nc(Cl)c(Cl)cc1Cl
active: [19] 1.37 µM | [5] 38.7 µM | [8] 12.2 µM
inactive: [1] | [4] | [11]
